From PubChem BioAssay AID2391 (Southern Research Specialized Biocontainment Screening …, 2010)
In all, about 310,000 compounds went through this assay and about 410 (0.13%) were called active. Not shown: some 2% with an inconclusive outcome. The rule behind the calls is not given here. A selection follows. Potency and affinity values are given separately.

Experiment: RSV antiviral activity via CPE protection, HEp-2 cells, primary 10 µM value included (AID 2391)
Settings: RSV-induced CPE inhibition, at 10 µM, stronger effect = higher value

CPE inhibition, inactive:
C=CCN(Cc1nc(-c2cc(OC)ccc2OC)oc1C)C1CCS(=O)(=O)C1 (centres undefined) -0.75%
Fc1ccccc1C1c2[nH]c3ccccc3c2CCN1Cc1cccn1-c1ncccn1 (centres undefined) 16.6%
CCOc1ccc(C2c3[nH]c4ccccc4c3CCN2Cc2cccn2-c2ncccn2)cc1 (centres undefined) 43.1%
CC(C)(C)c1ccc(-c2nc(C#N)c(NCc3cccnc3)o2)cc1 0.34%
COc1ccc(C(C)(C)C)cc1NC(=O)c1ccc[n+]([O-])c1 0.85%
O=C(NCc1ccccc1)c1ccc[n+]([O-])c1 0.02%
CC(=O)C1=C(O)C(=O)N(c2nccs2)C1c1ccc(F)cc1 (centres undefined) 1.72%
O=c1/c(=C\c2ccc(F)cc2)sc2n1CCCN=2 0.07%
Cc1cccnc1Nc1nc(-c2ccc(F)cc2)cs1 14.5%
CCCCN(C)C(=O)c1cc2cc3ccc(OC)cc3nc2o1 12.1%
CCCCN(CC)C(=O)c1cc2cc3ccc(OC)cc3nc2o1 20.6%
COc1ccc2cc3cc(C(=O)N4CCCCCC4)oc3nc2c1 5.67%
Cc1ccc2cc3cc(C(=O)NC4CCCCC4)oc3nc2c1 4.34%
COc1ccc2cc3cc(C(=O)N4CCCC(C)C4)oc3nc2c1 (centres undefined) -0.12%
Cc1ccc2cc3cc(C(=O)N4CCCCCC4)oc3nc2c1 58.9%
CCOc1cc(/C=N/N=C2/NC(=O)C(CC(=O)O)S2)ccc1OCc1ccc(Cl)cc1 (centres undefined) 2%
COc1ccc(/C=N/N=C2/NC(=O)C(CC(=O)O)S2)cc1OCc1ccc(Cl)cc1Cl (centres undefined) 1.42%
CC(C)NC(=O)CCNC(=O)c1ccc(F)cc1 0.45%
CCCCCCC(C)n1[nH]c(=O)c2c(C)cc(C)nc21 (centres undefined) 6.56%
O=C(NC1=NCCS1)c1cc(-c2ccc(F)cc2)nc2ccccc12 8.35%
COCCNC(=O)COC(=O)c1cc(-c2ccc(OC)cc2)nc2ccccc12 2.44%
COCCCNC(=O)c1cc(-c2cccnc2)nc2ccccc12 1.57%
O=C(Nc1ncccn1)c1cc(-c2cccc(Br)c2)nc2ccccc12 10.3%
O=C(NC1=NCCS1)c1cc(-c2cccnc2)nc2ccccc12 3.02%
COc1cccc(-c2cc(C(=O)Nc3ccncc3)c3ccccc3n2)c1 18.1%
Cc1ccc2nc(SCc3cn4cccnc4n3)[nH]c2c1 0.92%
CC(C(=O)Nc1cccc([N+](=O)[O-])c1)n1nnc2ccccc21 (centres undefined) -0.02%
CCC1Sc2ccc(S(=O)(=O)CCC(=O)Nc3c(Cl)cc(OC)cc3OC)cc2NC1=O (centres undefined) 12.2%
Cc1ccc(N2CCN(C(=O)NC3CCCCC3)CC2C)cc1 (centres undefined) 3.66%
COc1ccc(NC(=O)NCCCN2CCN(c3ccccc3F)CC2)cc1 -2.01%
CCOc1ccc(C(=O)CN2C(=O)NC3(CCCCCC3)C2=O)cc1 1.63%
COc1cc2c(cc1OC)C(C)N(C(C)=O)CC2 (centres undefined) -1.08%
COc1cc2c(cc1OC)C(C)N(C(=O)/C=C/c1cc(OC)c(OC)c(OC)c1)CC2 (centres undefined) 1.08%
COc1cc2c(cc1OC)C(C)N(C(=O)c1ccc(C)o1)CC2 (centres undefined) 3.08%
COc1cc2c(cc1OC)C(C)N(C(=O)c1ccc(Br)o1)CC2 (centres undefined) 4.76%
Cc1ccc(NC(=O)c2c(F)cccc2Cl)cc1S(=O)(=O)N1CCOCC1 2.31%
CCOc1ccc(NC(=O)CC2C(=O)N(c3ccccc3)C(=S)N2Cc2ccccn2)cc1 (centres undefined) 7.95%
COc1ccc(N2C(=O)C(CC(=O)Nc3ccccc3)N(Cc3ccccn3)C2=S)cc1 (centres undefined) 4.08%
CCOc1ccc(NC(=O)CC2C(=O)N(c3ccc(OC)cc3)C(=S)N2Cc2ccccn2)cc1 (centres undefined) -1.46%
CCOc1ccc(NC(=O)CC2C(=O)N(c3ccccc3)C(=O)N2Cc2ccccn2)cc1 (centres undefined) 3.73%
CCCCCc1cc(=O)oc2c(C(CCN3CCCCC3)c3ccc(OC)cc3)c(OC)cc(OC)c12 (centres undefined) -3.75%
C[C@@]12C(=O)N(c3ccc(F)cc3)C(=O)N1[C@@H]1c3ccccc3OC[C@@H]1[C@H]2c1ccccc1 6.7%
COc1cccc2c1c(NC(=O)Nc1ccc(F)cc1F)nn2C 1.98%
COc1cccc2c1c(NC(=O)c1cc(C)on1)nn2C 2.09%
CC(=O)Nc1ccc(NC(=O)C2CCC(N3C(=O)C4C5C=CC(C6CC56)C4C3=O)CC2)cc1 (centres undefined) 1.77%
CC(C(=O)N1CCCC1)N1CCN(S(=O)(=O)c2ccc(C(C)(C)C)cc2)CC1 (centres undefined) 0.2%
Cc1ccc(CSCC(=O)Nc2ccccc2F)cc1 0.6%
Cc1c(NC(=O)CSCc2ccccc2)cccc1C(=O)O -0.3%
O=C(CSc1nc2ccccc2s1)N/N=C/c1ccco1 0.58%
Cn1cccc1Cc1nnc(SCC(=O)Nc2ccc3c(c2)OCCO3)n1-c1ccc(F)cc1 0.23%
Cc1ccc(C(=O)N[C@H](C(=O)OCC(=O)Nc2cccc(S(N)(=O)=O)c2)C(C)C)cc1 -0.34%
O=C(NC1CCCCC1)c1ccc(N2CCCC2=O)cc1 2.08%
Cn1ncc(Br)c1C(=O)N1CCOCC1 3.84%
CC1CCN(C(=O)COc2ccccc2F)CC1 4.04%
O=C(CNC(=O)c1ccccc1F)NCCOc1ccccc1Cl 0.24%
COC(=O)c1cc(S(=O)(=O)N2CCC(C)CC2)ccc1F 0.31%
O=C(NCCOc1ccccc1Cl)C(=O)NCCOc1ccccc1Cl 3.63%
CCN1C(=O)[C@H]2[C@@H](c3ccc(C)cc3)N3C(=O)N(c4cccc(Cl)c4)C(=O)[C@@]3(CC(C)C)[C@H]2C1=O 3.11%
N#Cc1ccc(CSc2nnc(-c3cccnc3)n2-c2ccccc2)cc1 0.49%
